Compound activity from PubChem BioAssay.
The list is not random: actives were taken first. Their share in the collection is about 3.9%.
Wnt act = activates Wnt/beta-catenin signaling in a reporter cell assay; activator, plate reader; activation, % at 9.35 µM; 300,000 tested, 1.2% active; in the data active = activation above about 30%, passing the limit was not always enough; inconclusive = no clear call, values can overlap the other calls;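 note: 0% = neutral control wells and 100% = positive control wells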
HSF1 inhib = HSF1 inhibition | NIH3T3-HGL HSE-luciferase, MG132-induced, luminescence 8 h; hits give low values | activity change, negative = inhibition, % at 7.5 µM (by protocol) | 300,000 tested, 0.77% active;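 active = more than half of replicate wells show activity change below -50%, luminescence cut by over half; inconclusive = some wells, but at most half, below -50%; inactive = no replicate well below -50%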;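 note: luciferase reports HSF-1 transcriptional activity via heat shock element; 0% = median of DMSO wells and -100% = zero luminescence signal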
HSF-1 act = increases HSF-1 driven luciferase reporter signal. AID 504408. 300,000 tested, 1.7% active. NIH3T3-HGL HSF-1 luciferase reporter, MG132, 8 h; 100% = twice DMSO control signal. activation, % at 9 µM;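 active = mean replicate activation of at least 50% with a set share of replicates each reaching 50%; inconclusive = only one of those two conditions met; inactive = mean below 50% and too few replicates reaching it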;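 note: 0% = median of the neutral control wells and 100% = twice that signal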
esBAF inh = blocks esBAF chromatin remodeling in mouse ES cells. Bmi1-luciferase knock-in reporter, 24 h; 100% = twice the neutral-well signal. reporter increase, % at 12.5 µM. 350,000 tested, 2% active. AID 602393; in the data active = activation above about 40%; inconclusive = no clear call, values can overlap the other calls;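 note: 0% = median of the plate's neutral control wells and 100% = double that signal; a rise in the Bmi1 reporter signal indicates esBAF inhibition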
MITF TRPM1 HTS = activators of MITF-driven TRPM1 promoter activity in SK-MEL-5 cells; SK-MEL-5 TRPM1-promoter luciferase, 24 h; % of positive control, neutral wells = 0; activation, % at 12.5 µM; 300,000 tested, 0.75% active; AID 588334;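 active = mean activation of at least 80% with every replicate also reaching 80%; inconclusive = mean reaches 80% but some replicate falls short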;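 note: 0% = neutral control wells and 100% = parthenolide positive control wells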
* marks the source's active call; other numbers are inactive results; ? = inconclusive; . = not tested or not shown.

SMILES	Wnt act	HSF1 inhib	HSF-1 act	esBAF inh	MITF TRPM1 HTS
COc1cccc(NC(=O)c2cc3ccccc3oc2=O)c1	-1	23	?	-62	.
COc1ccc2nc(N3C(=O)CNC3=S)sc2c1	54*	23	39	.	.
CCN1CCSc2ccc(C(=O)NCc3ccc(OC(C)C)cc3)cc21	10	60	77*	-5	.
O=C(NCCc1ccccc1)c1ccncc1	.	3	-1	.	.
C/C(=N\NC(=O)c1ccoc1C)c1cccc2ccccc12	-3	31	57*	14	9
O=C(CCN1C(=O)/C(=C/c2cccs2)SC1=S)Nc1ccccc1O	-1	43	69*	-1	-9
Cc1ccc(N=c2c([N+](=O)[O-])nn(-c3ccc4c(c3)OCCO4)n2O)cc1F	.	-79*	-84	.	-33
Cc1ccc(C)c(Cn2nnc3c(=O)[nH]c(C4CCN(C(=O)c5cccs5)CC4)nc32)c1	.	27	76*	2	9
O=C(CN1C(=O)/C(=C\c2cccc(Cl)c2)Sc2ccccc21)NCCCN1CCOCC1	-5	50	90*	-2	-4
Cc1cc(C)c(N(C(=O)c2csnn2)C(C(=O)NC2CCCC2)c2ccncc2)c(C)c1 (configuration not stated)	-1	-76*	-82	-2	-4
C[C@@H]1CN([C@@H](C)CO)C(=O)CCCn2cc(nn2)CO[C@H]1CN(C)Cc1ccc2c(c1)OCCO2	.	.	.	-6	.
CN(C)c1ccc(NC(=S)NC23CC4CC(CC(C4)C2)C3)cc1	1	16	35	67*	40
Cc1ccc2nc(N3C(=O)CNC3=S)sc2c1	-2	21	38	.	.
Cn1ncc(Cl)c1C(=O)Nc1ccc2c(c1)CCC2	24	21	11	52*	29
Cc1ccc(C(=O)OCC(=O)c2ccc[nH]2)s1	0	15	28	.	31
CO[C@@H]1CN(C)C(=O)c2cc(NS(=O)(=O)CC(F)(F)F)ccc2OC[C@H](C)N(CCC(F)(F)F)C[C@@H]1C	.	.	.	-1	.
CCOC(=O)COc1ccc(/C=C/[N+](=O)[O-])c(OCC(=O)OCC)c1	.	161	197*	.	-91
CCOc1ccc2nc(NC(=O)Cc3cccs3)sc2c1	1	5	17	21	.
Cc1occc1C(=O)Nc1ccc(OCc2ccccc2)cc1	2	39	56*	.	?
O=C(Nc1ccccc1)c1cn2ccccc2n1	17	-5	11	.	-2
C[C@H]1CCCCO[C@@H](CN(C)Cc2ccncc2)[C@@H](C)CN([C@@H](C)CO)C(=O)c2cc(NC(=O)C3CCCCC3)ccc2O1	.	.	.	0	.
Cc1cc(C)n(CCNC(=O)c2ccc3c(c2)OCO3)n1	4	11	58*	3	.
O=C1OCCC1Sc1nc2ccccc2s1 (configuration not stated)	.	-6	-14	4	-1
Cc1ccc(C(=O)Nc2cccnc2Cl)cc1Cl	14	20	59*	54*	38
COc1ccc(OC(=O)N(C)C[C@@H]2OCc3cn(nn3)CCCC(=O)N([C@H](C)CO)C[C@@H]2C)cc1	.	.	.	0	.
SMILES	Wnt act	HSF1 inhib	HSF-1 act	esBAF inh	MITF TRPM1 HTS
NNCCc1ccccc1	27	8	27	63*	60
O=C(O)/C=C\C(=O)Nc1ccccc1C#Cc1ccccc1	.	12	20	56*	25
C[C@@H]1CN([C@H](C)CO)C(=O)c2cc(NC(=O)NC3CCCCC3)ccc2O[C@H]1CN(C)Cc1ccccc1	.	.	.	3	.
O=C(NC1CCCCCC1)C(=S)NCc1ccccc1	-3	8	18	.	37
O=C(CCN1C(=O)/C(=C/c2ccc(F)cc2)SC1=S)NCCCn1ccnc1	0	-59*	-69	-8	0
COc1ccccc1CN1[C@H](CO)[C@@H]2c3ccccc3N(C(=O)c3ccc(F)cc3)C[C@@H]21	.	.	.	4	.
CC(=O)Oc1ccc2occ(C(=O)c3cccs3)c2c1	80*	26	44	60*	56
CCN(CC)c1ccc(NC(=O)CCCOc2cccc(C)c2)cc1	1	-2	-5	-7	-9
CC(C)Sc1ncnc2c1oc1ccccc12	.	-1	12	33	48
CC(C)(C)c1ccc(/C=N/NC(=O)C2CCCC2)cc1	3	.	.	55*	32
COc1ccc2nc(SC)c(C#N)cc2c1	1	96	143*	13	15
C[C@@H]1CN([C@H](C)CO)C(=O)c2ccccc2-c2ccccc2CO[C@H]1CN(C)C(=O)Nc1ccc2c(c1)OCO2	.	.	.	16	.
COc1ccc(C(=O)C2CCN(C(=O)c3ccc(C)cc3)CC2)cc1	-3	-1	9	5	-26
O=C(Cc1cccs1)Nc1nc2ccccc2s1	.	45	66*	49*	63
C[C@@H]1CN([C@@H](C)CO)C(=O)Cc2cc(NC(=O)CCCCCC(=O)Nc3ccccc3N)ccc2O[C@H]1CN(C)C(=O)Nc1ccc(F)cc1	.	.	.	2	.
O=C(Nc1nc2ccccc2[nH]1)c1cccc(Cl)c1	32*	29	42	14	.
CO[C@H]1CN(C)C(=O)c2ccc(NC(=O)Cc3ccccc3)cc2OC[C@@H](C)N(CC2CC2)C[C@H]1C	.	.	.	-2	.
Cc1ccc2[nH]c(=O)c(CN(CCc3ccccc3)C(c3nnnn3Cc3ccco3)C(C)C)cc2c1 (configuration not stated)	36*	67	82*	.	-6
Cc1ccc2nc(-c3cc(-c4ccccc4)no3)cn2c1	18	2	9	-55	-30
COc1ccc(N2C(=O)c3ccccc3C2O)cc1 (configuration not stated)	44*	10	44	27	21
C[C@@H]1CCCCO[C@@H](CN(C)C(=O)Cc2ccccc2)[C@@H](C)CN([C@H](C)CO)C(=O)c2cc(NC(=O)c3ccccc3)ccc2O1	.	.	.	-5	.
O=c1c(-c2ccc(O)cc2O)coc2cc(O)cc(O)c12	-2	-2	-2	1	5
C/C=C/c1ccc([C@H]2[C@@H](CO)N(CC3CC3)[C@@H]2CNC(=O)c2ccccc2)cc1	.	.	.	-10	.
Cc1ccc(-n2c(C)cc(C(=O)CSc3nncs3)c2C)cc1	.	39	67*	.	29
C[C@@H]1CN([C@@H](C)CO)C(=O)CCCn2cc(nn2)CO[C@@H]1CN(C)S(=O)(=O)c1cn(C)cn1	.	.	.	-1	.
SMILES	Wnt act	HSF1 inhib	HSF-1 act	esBAF inh	MITF TRPM1 HTS
CC1CCN(c2nc3ccc(C(=O)NCCCN4CCCCC4C)cc3s2)CC1 (configuration not stated)	1	-40	-53	72*	.
Clc1cccc(CNc2ccn3nc(-c4ccccc4)cc3n2)c1	5	.	.	50*	.
CSc1ncccc1C(=O)Nc1ccncc1	-1	2	-5	-1	13
O=C(N/N=C/c1ccc(Br)s1)c1ccco1	43*	7	-8	.	?
Cc1ccc(C(=O)NCC(C)NC(=O)c2ccc(C)c([N+](=O)[O-])c2)cc1[N+](=O)[O-] (configuration not stated)	-3	51	88*	.	.
C[C@H]1CN([C@@H](C)CO)C(=O)c2cccc(NS(=O)(=O)c3ccccc3)c2O[C@H]1CN(C)S(C)(=O)=O	.	.	.	-5	.
O=C(Nc1ccc2c(c1)OCO2)c1cc(-c2ccc(O)cc2)on1	21	17	38	46*	77
O=C(Nc1ccc(-c2ccc(N3CCCCC3)nn2)cc1)c1ccco1	22	7	-6	60*	99*
COc1ccc(-c2nc(C#N)c(N3CCCCC3)o2)cc1	1	20	74*	10	28
CO[C@H]1CN(C)C(=O)c2ccc(NC(=O)C3CCCCC3)cc2OC[C@H](C)N(C)C[C@H]1C	.	.	.	3	.
Cc1ccc(C(=O)CSc2nnc(-c3cccs3)n2C)o1	-1	3	18	12	.
C=CCSc1nc(N)c2c(C)c(C)sc2n1	12	1	11	46*	.
